# Assay results from the supplement of paper PMC8728848.
# This is one part of a sample in which the strongest signals are shown more often than they occur.
# B1: Langerin K313I (Homo sapiens), Q9UJ71 (protein)
# chain: STLNAQIPELKSDLEKASALNTKIRALQGSLENMSKLLKRQNDILQVVSQGWKYFKGNFYYFSLIPKTWYSAEQFCVSRNSHLTSVTSESEQEFLYKTAGGLIYWIGLTKAGMEGDWSWVDDTPFNKVQSARFWIPGEPNNAGNNEHCGNIKAPSLQAWNDAPCDITFLFICKRPYVPSEP
# Legend:
# Assay in all cases: glycan array binding signal (z-score within array); higher = stronger binding
# Settings in all cases: glycan notation: IUPAC condensed, linker removed
# [1] = target: Fuc(a1-2)Gal(b1-3)GlcNAc(b1-3)Gal(b1-4)Glc
# Procedure, shortened: (§1)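 Glycan array data came from 3228 arrays in the Consortium for Functional Glycomics database, and only arrays with an available protein sequence were kept. Glycan names were put into IUPAC-condensed notation, and columns mapping to the same glycan were averaged. The binding signal is a within-array Z-score, averaged across arrays of one protein sequence run at different concentrations or buffers and across linkers. A negative Z-score can be read as non-binding.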
# [2] = target: Fuc(a1-2)Gal(b1-4)[Fuc(a1-3)]GlcNAc(b1-3)Gal(b1-4)[Fuc(a1-3)]GlcNAc(b1-3)Gal(b1-4)[Fuc(a1-3)]GlcNAc
# Procedure, shortened: as §1
# [3] = target: Fuc(a1-2)[Gal(a1-3)]Gal
# Procedure, shortened: as §1
# [4] = target: Fuc(a1-2)[Gal(a1-3)]Gal(b1-3)GlcNAc(b1-2)Man(a1-3)[Fuc(a1-2)[Gal(a1-3)]Gal(b1-3)GlcNAc(b1-2)Man(a1-6)]Man(b1-4)GlcNAc(b1-4)GlcNAc
# Procedure, shortened: as §1
# [5] = target: Fuc(a1-2)[Gal(a1-4)]Gal(b1-4)GlcNAc
# Procedure, shortened: as §1
# [6] = target: Fuc(a1-2)[GalNAc(a1-3)]Gal(b1-4)[Fuc(a1-3)]GlcNAc(b1-3)GalNAc
# Procedure, shortened: as §1
# [7] = target: Fuc(a1-2)[GalNAc(b1-3)]Gal
# Procedure, shortened: as §1
# [8] = target: Fuc(b1-3)GlcNAc
# Procedure, shortened: as §1
# [9] = target: Gal(a1-2)Gal
# Procedure, shortened: as §1
# [10] = target: Gal(a1-3)Gal(b1-3)[Fuc(a1-4)]GlcNAc(b1-2)Man(a1-3)[Gal(a1-3)Gal(b1-3)[Fuc(a1-4)]GlcNAc(b1-2)Man(a1-6)]Man(b1-4)GlcNAc(b1-4)GlcNAc
# Procedure, shortened: as §1
# [11] = target: Gal(b1-3)GlcNAc(b1-3)Gal(b1-4)Glc
# Procedure, shortened: as §1
# [12] = target: Gal(b1-3)GlcNAc(b1-3)Gal(b1-4)[Fuc(a1-3)]GlcNAc(b1-6)[Gal(b1-3)GlcNAc(b1-3)]Gal(b1-4)Glc
# Procedure, shortened: as §1
# [13] = target: Gal(b1-3)GlcNAc(b1-6)[Gal(b1-3)]GalNAc
# Procedure, shortened: as §1
# [14] = target: Gal(b1-3)[Fuc(a1-4)]GlcNAc(b1-3)Gal(b1-3)[Fuc(a1-4)]GlcNAc
# Procedure, shortened: as §1
# [15] = target: Gal(b1-4)GlcNAc
# Procedure, shortened: as §1
# [16] = target: Gal(b1-4)GlcNAc(b1-2)Man(a1-3)[Gal(b1-4)GlcNAc(b1-2)Man(a1-6)][Gal(b1-4)GlcNAc(b1-4)]Man(b1-4)GlcNAc(b1-4)[Fuc(a1-6)]GlcNAc
# Procedure, shortened: as §1
# [17] = target: Gal(b1-4)GlcNAc(b1-2)Man(a1-6)Man(b1-4)GlcNAc(b1-4)GlcNAc
# Procedure, shortened: as §1
# [18] = target: Gal(b1-4)GlcNAc(b1-3)Gal(b1-4)GlcNAc(b1-2)Man(a1-3)[Gal(b1-4)GlcNAc(b1-3)Gal(b1-4)GlcNAc(b1-2)Man(a1-6)]Man(b1-4)GlcNAc(b1-4)GlcNAc
# Procedure, shortened: as §1
# [19] = target: Gal(b1-4)GlcNAc(b1-3)Gal(b1-4)GlcNAc(b1-3)Gal(b1-4)GlcNAc(b1-3)Gal(b1-4)GlcNAc(b1-2)Man(a1-3)[Gal(b1-4)GlcNAc(b1-3)Gal(b1-4)GlcNAc(b1-3)Gal(b1-4)GlcNAc(b1-3)Gal(b1-4)GlcNAc(b1-2)Man(a1-6)]Man(b1-4)GlcNAc(b1-4)GlcNAc
# Procedure, shortened: as §1
# [20] = target: Gal(b1-4)GlcNAc(b1-3)Gal(b1-4)GlcNAc(b1-3)Gal(b1-4)GlcNAc(b1-3)Gal(b1-4)GlcNAc(b1-3)Gal(b1-4)GlcNAc(b1-3)Gal(b1-4)GlcNAc(b1-2)Man(a1-3)[Gal(b1-4)GlcNAc(b1-3)Gal(b1-4)GlcNAc(b1-3)Gal(b1-4)GlcNAc(b1-3)Gal(b1-4)GlcNAc(b1-3)Gal(b1-4)GlcNAc(b1-3)Gal(b1-4)GlcNAc(b1-2)Man(a1-6)]Man(b1-4)GlcNAc(b1-4)GlcNAc
# Procedure, shortened: as §1
# [21] = target: Gal(b1-4)GlcNAc(b1-3)Gal(b1-4)GlcNAc(b1-6)[Gal(b1-3)]GalNAc
# Procedure, shortened: as §1
# [22] = target: Gal(b1-4)GlcNAc(b1-3)GalNAc
# Procedure, shortened: as §1
# [23] = target: Gal(b1-4)GlcNAc(b1-3)[GlcNAc(b1-6)]Gal(b1-4)GlcNAc
# Procedure, shortened: as §1
# [24] = target: Gal(b1-6)Gal
# Procedure, shortened: as §1
# [25] = target: Gal3S(b1-3)GlcNAc
# Procedure, shortened: as §1
# [26] = target: Gal3S(b1-4)[Fuc(a1-3)]GlcNAc6S
# Procedure, shortened: as §1
# [27] = target: Gal6P(b1-4)GlcNAc
# Procedure, shortened: as §1
# [28] = target: GalNAc(b1-3)Gal
# Procedure, shortened: as §1
# [29] = target: GalNAc(b1-3)GalNAc
# Procedure, shortened: as §1
# [30] = target: GalNAc(b1-6)GalNAc
# Procedure, shortened: as §1
# [31] = target: GlcNAc(a1-3)Gal(b1-4)GlcNAc
# Procedure, shortened: as §1
# [32] = target: GlcNAc(b1-2)Man(a1-3)[GlcNAc(b1-4)][GlcNAc(b1-2)Man(a1-6)]Man(b1-4)GlcNAc(b1-4)[Fuc(a1-6)]GlcNAc
# Procedure, shortened: as §1
# [33] = target: GlcNAc(b1-3)Gal(b1-4)GlcNAc
# Procedure, shortened: as §1
# [34] = target: GlcNAc(b1-3)Gal(b1-4)GlcNAc(b1-2)[GlcNAc(b1-3)Gal(b1-4)GlcNAc(b1-6)]Man(a1-6)[GlcNAc(b1-3)Gal(b1-4)GlcNAc(b1-2)Man(a1-3)]Man(b1-4)GlcNAc(b1-4)GlcNAc
# Procedure, shortened: as §1
# [35] = target: GlcNAc(b1-3)Gal(b1-4)GlcNAc(b1-3)Gal(b1-4)GlcNAc(b1-2)Man(a1-3)[GlcNAc(b1-3)Gal(b1-4)GlcNAc(b1-3)Gal(b1-4)GlcNAc(b1-2)Man(a1-6)]Man(b1-4)GlcNAc(b1-4)[Fuc(a1-6)]GlcNAc
# Procedure, shortened: as §1
# [36] = target: GlcNAc(b1-3)Gal(b1-4)GlcNAc(b1-3)Gal(b1-4)GlcNAc(b1-2)[GlcNAc(b1-3)Gal(b1-4)GlcNAc(b1-3)Gal(b1-4)GlcNAc(b1-6)]Man(a1-6)[GlcNAc(b1-3)Gal(b1-4)GlcNAc(b1-3)Gal(b1-4)GlcNAc(b1-2)Man(a1-3)]Man(b1-4)GlcNAc(b1-4)[Fuc(a1-6)]GlcNAc
# Procedure, shortened: as §1
# [37] = target: GlcNAc(b1-3)Gal(b1-4)GlcNAc(b1-3)Gal(b1-4)GlcNAc(b1-3)Gal(b1-4)GlcNAc(b1-3)Gal(b1-4)GlcNAc(b1-2)Man(a1-3)[GlcNAc(b1-3)Gal(b1-4)GlcNAc(b1-3)Gal(b1-4)GlcNAc(b1-3)Gal(b1-4)GlcNAc(b1-3)Gal(b1-4)GlcNAc(b1-2)Man(a1-6)]Man(b1-4)GlcNAc(b1-4)[Fuc(a1-6)]GlcNAc
# Procedure, shortened: as §1
# [38] = target: GlcNAc(b1-3)Gal(b1-4)GlcNAc(b1-6)[GlcNAc(b1-3)]Gal(b1-4)GlcNAc
# Procedure, shortened: as §1
# [39] = target: GlcNAc(b1-3)[GlcNAc(b1-6)]Gal(b1-4)GlcNAc
# Procedure, shortened: as §1
# [40] = target: Kdn(a2-3)Gal(b1-3)GalNAc
# Procedure, shortened: as §1
# [41] = target: Man(a1-2)Man(a1-2)Man(a1-6)[Man(a1-3)]Man
# Procedure, shortened: as §1
# [42] = target: Man(a1-2)Man(a1-3)[Man(a1-2)Man(a1-6)]Man(a1-6)[Man(a1-2)Man(a1-2)Man(a1-3)]Man
# Procedure, shortened: as §1
# [43] = target: Man(a1-2)Man(a1-3)[Man(a1-6)]Man(a1-6)[Man(a1-2)Man(a1-3)]Man(b1-4)GlcNAc(b1-4)GlcNAc
# Procedure, shortened: as §1
# [44] = target: Man(a1-2)Man(a1-6)[Man(a1-3)]Man(a1-6)[Man(a1-2)Man(a1-2)Man(a1-3)]Man(b1-4)GlcNAc(b1-4)GlcNAc
# Procedure, shortened: as §1
# [45] = target: Neu5Ac(a2-3)Gal(b1-4)GlcNAc(b1-3)Gal(b1-4)GlcNAc
# Procedure, shortened: as §1
# [46] = target: Neu5Ac(a2-3)Gal(b1-4)GlcNAc(b1-3)Gal(b1-4)GlcNAc(b1-3)[Neu5Ac(a2-3)Gal(b1-4)GlcNAc(b1-3)Gal(b1-4)GlcNAc(b1-6)]GalNAc
# Procedure, shortened: as §1
# [47] = target: Neu5Ac(a2-6)Gal(b1-4)Glc
# Procedure, shortened: as §1
# [48] = target: Neu5Ac(a2-6)GlcNAc(b1-4)GlcNAc
# Procedure, shortened: as §1
# [49] = target: Neu5Gc(a2-3)Gal(b1-4)GlcNAc(b1-3)Gal(b1-4)GlcNAc(b1-2)Man(a1-3)[Neu5Gc(a2-3)Gal(b1-4)GlcNAc(b1-3)Gal(b1-4)GlcNAc(b1-2)Man(a1-6)]Man(b1-4)GlcNAc(b1-4)GlcNAc
# Procedure, shortened: as §1
binder,measurement,setting,value
B1,glycan array binding signal (z-score),[1],-0.379
same,glycan array binding signal (z-score),[2],-0.042
same,glycan array binding signal (z-score),[3],4.11
same,glycan array binding signal (z-score),[4],-0.164
same,glycan array binding signal (z-score),[5],-0.287
same,glycan array binding signal (z-score),[6],0.321
same,glycan array binding signal (z-score),[7],-0.358
same,glycan array binding signal (z-score),[8],-0.307
same,glycan array binding signal (z-score),[9],-0.155
same,glycan array binding signal (z-score),[10],0.468
same,glycan array binding signal (z-score),[11],-0.361
same,glycan array binding signal (z-score),[12],-0.333
same,glycan array binding signal (z-score),[13],-0.253
same,glycan array binding signal (z-score),[14],0.067
same,glycan array binding signal (z-score),[15],-0.346
same,glycan array binding signal (z-score),[16],-0.254
same,glycan array binding signal (z-score),[17],-0.235
same,glycan array binding signal (z-score),[18],0.326
same,glycan array binding signal (z-score),[19],0.149
same,glycan array binding signal (z-score),[20],0.037
same,glycan array binding signal (z-score),[21],0.134
same,glycan array binding signal (z-score),[22],-0.373
same,glycan array binding signal (z-score),[23],-0.314
same,glycan array binding signal (z-score),[24],-0.178
same,glycan array binding signal (z-score),[25],-0.376
same,glycan array binding signal (z-score),[26],-0.39
same,glycan array binding signal (z-score),[27],-0.298
same,glycan array binding signal (z-score),[28],-0.374
same,glycan array binding signal (z-score),[29],3.83
same,glycan array binding signal (z-score),[30],-0.384
same,glycan array binding signal (z-score),[31],-0.393
same,glycan array binding signal (z-score),[32],4.2
same,glycan array binding signal (z-score),[33],3.17
same,glycan array binding signal (z-score),[34],4.12
same,glycan array binding signal (z-score),[35],3.2
same,glycan array binding signal (z-score),[36],9.38
same,glycan array binding signal (z-score),[37],-0.005
same,glycan array binding signal (z-score),[38],10.1
same,glycan array binding signal (z-score),[39],6.18
same,glycan array binding signal (z-score),[40],0.361
same,glycan array binding signal (z-score),[41],7.95
same,glycan array binding signal (z-score),[42],3.54
same,glycan array binding signal (z-score),[43],-0.194
same,glycan array binding signal (z-score),[44],0.146
same,glycan array binding signal (z-score),[45],-0.396
same,glycan array binding signal (z-score),[46],-0.089
same,glycan array binding signal (z-score),[47],-0.278
same,glycan array binding signal (z-score),[48],-0.387
same,glycan array binding signal (z-score),[49],0.158
